Results from PubChem BioAssay AID1421 (Emory University Molecular Libraries Screening Center, 2008).
About 140 (11%) of roughly 1,300 compounds were called active. The rule behind the calls is not given here. A selection follows. Results with a measured potency or affinity are listed apart.

target: Prostaglandin E2 receptor EP2 subtype (Homo sapiens) (UniProt P43116); experiment: compounds shifting PGE2 potency at EP2 – cell-based, human EP2, PGE2 EC50 shift, dose response (AID 1421); conditions: EP2-expressing cells, PGE2 EC50 shift by compound; at 20 µM
Sequence (P43116 whole entry, looked up): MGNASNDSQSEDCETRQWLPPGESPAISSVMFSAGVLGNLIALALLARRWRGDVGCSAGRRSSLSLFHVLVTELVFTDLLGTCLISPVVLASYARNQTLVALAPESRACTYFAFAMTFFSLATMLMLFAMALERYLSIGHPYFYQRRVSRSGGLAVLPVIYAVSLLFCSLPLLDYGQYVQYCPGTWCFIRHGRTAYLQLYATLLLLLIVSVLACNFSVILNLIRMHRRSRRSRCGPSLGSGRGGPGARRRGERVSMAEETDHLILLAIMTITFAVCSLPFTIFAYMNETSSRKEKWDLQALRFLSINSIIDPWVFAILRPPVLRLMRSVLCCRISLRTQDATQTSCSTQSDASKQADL

PGE2 EC50 with compound, inactive:
CC(=O)N1N=C2/C(=C/c3ccccc3)CCCC2C1c1ccccc1 (stereo not drawn) 0.44 nM, CCN=C1S/C(=C\c2ccc(O)c(OCC)c2)C(=O)N1CC 0.39 nM, CCCCOP(=O)(OCCCC)C(Nc1ccccc1)c1ccc2c(c1)OCO2 (stereo not drawn) 0.36 nM, CC(C)N(CCNC(=O)c1oc(=O)c2ccccc2c1-c1ccccc1)Cc1ccco1 0.81 nM, Oc1ccc(/C=N/N(Cc2ccccc2)c2ccccc2)cc1 0.73 nM, C/C(=N\N(Cc1ccccc1)c1ccccc1)c1cccnc1 0.37 nM, c1ccc(-c2ccccc2-c2nc(-c3cccnc3)no2)cc1 0.05 nM, Cc1scc(-c2n[nH]c(=S)n2Cc2ccccc2)c1C 0.54 nM, COc1ccc(N2CCN(c3nc4c(c(=O)n(C)c(=O)n4C)n3Cc3ccccc3)CC2)cc1 0.9 nM, Cc1ccccc1NC1=C(C(=O)c2ccccc2)N(C)S(=O)(=O)c2ccccc21 0.78 nM, Cc1cc(NC(=O)C2=C(O)c3ccccc3S(=O)(=O)N2C)no1 0.77 nM, CCOC(=O)CC(=O)CSc1nc(-c2ccc3c(c2)OCO3)cc(C(F)(F)F)c1C#N 1.22 nM, Cc1noc(C)c1CSc1nc2ccccc2c(=O)n1-c1ccc(Cl)cc1 0.51 nM, Cc1noc(C)c1CSc1nc2ccccc2c(=O)n1-c1ccc(F)cc1F 0.51 nM, CSc1nc(Oc2ccccc2)c2sccc2n1 0.62 nM, CCOC(=O)n1c(=O)n(Cc2ccc(Cl)c(Cl)c2)c2ccccc21 0.31 nM, COC(=O)c1cc(Br)c(=O)n(-c2nccs2)c1 17 nM, C=C(C)COc1ccc2c(c1)CC[C@@H]1[C@H]3C/C(=N/O)C(=O)[C@]3(C)CC[C@@H]21 0.41 nM, Cc1cccc(OC(=O)c2sc(Cl)nc2C)c1 0.61 nM, Cc1noc(C)c1CSc1ncnc2sc(C)c(C)c12 0.35 nM, O=C(Nc1ccc2c(c1)OCO2)c1cccc2c1C(=O)N(C1CCCCC1)C2 0.58 nM, CCOP(=O)(OCC)c1nc(-c2cccc3ccccc23)oc1N1CCCCC1 0.42 nM, CCc1nc(N2CCC(C)CC2)c2oc3ccccc3c2n1 0.32 nM, O=C(c1ccc2c(c1)OCO2)N(Cc1cccs1)C1(C(=O)NC2CCCCC2)CCCCC1 0.42 nM, O=C(COc1ccc(Br)cc1)Nc1ccc(-c2nnc(-c3ccco3)o2)cc1 0.53 nM, Cc1ccc2nc(N3CCC(C(=O)O)CC3)nc(-c3ccccc3)c2c1 0.5 nM, Cc1ccc(-n2c(Cc3cccc4ccccc34)n[nH]c2=S)c(C)c1 0.39 nM, CN(C)Cc1ccccc1Sc1cccc2ccccc12 0.37 nM, Cc1ccnc(SCC(=O)n2c3c(c4ccccc42)CC(C)CC3)n1 (stereo not drawn) 0.26 nM, COc1ccccc1-c1nnc(SCC(=O)c2ccc(C3CCCCC3)cc2)n1Cc1ccco1 0.46 nM, O=C(CN1CCN(Cc2ccccc2)CC1)Nc1ccccc1-c1ccccc1 0.83 nM, CCOC(=O)C1=NN(c2cccc(C)c2)C2(S1)SC(C(C)=O)=C(C)N2c1ccccc1 (stereo not drawn) 0.51 nM, Cc1ccccc1-n1c(Cn2c(=O)sc3ccccc32)nnc1SCC(=O)N1CCCC1 0.82 nM, Cc1cc(C)c2nc(N3CCCN(C(=O)c4ccco4)CC3)c(C#N)cc2c1 0.66 nM, COc1ccc(C2CC(c3cccs3)=NN2C(=O)c2ccc(Br)o2)cc1 (stereo not drawn) 0.71 nM, O=C1C2C3c4ccccc4C(c4ccccc43)C2c2nc3ccccc3n21 (stereo not drawn) 0.5 nM, COc1cc(C)c(NC(c2ccccc2)c2ccccc2)cc1OC 0.74 nM, c1ccc(-c2csc3ncnc(N4CCc5ccccc5C4)c23)cc1 0.28 nM, CCOC(=O)C(Cc1ccccc1)(NC(C)=O)C(=O)OCC 1.39 nM, O=C(O)CCCCCCCCCCCc1ccccc1 0.7 nM, O=c1c(O)c(-c2ccccc2)oc2ccc3occc3c12 0.43 nM, CCCCc1n[nH]c(=S)n1Cc1ccc(Cl)cc1 0.62 nM, CCCCc1ccc(-n2c(Cc3cccs3)n[nH]c2=S)cc1 0.6 nM, Cc1onc(-c2ccccc2)c1C(=O)N(Cc1ccco1)Cc1cccs1 0.49 nM, Cc1sc2ncnc(N(C)Cc3cccs3)c2c1C 0.78 nM, COc1cccc2[nH]c3c(N4CCCCC4)ncnc3c12 54.6 nM, O=C(c1cc2sccc2n1Cc1ccc(F)cc1)N1CCCc2ccccc21 0.27 nM, Cc1ccc(-c2nc3ccccc3nc2Cl)cc1 0.45 nM, CCOC(=O)c1c(NC(=O)CSC(=S)N(C)C)sc(C)c1C 0.55 nM, CCCOP(=O)(OCCC)C(Nc1cccc(C(F)(F)F)c1)c1ccc(C)cc1 (stereo not drawn) 0.23 nM, CCOP(=O)(OCC)c1nc(-c2cccc3ccccc23)oc1NCCc1ccc(OC)cc1 0.72 nM, CCOP(=O)(OCC)c1nc(-c2cccc3ccccc23)oc1NCc1ccccc1 0.31 nM, CCOC(=O)c1c(NC(=O)CN2C(=O)NC3(CCCCCC3)C2=O)sc(C)c1-c1ccc(C)cc1 0.74 nM, CCOP(=O)(OCC)c1nc(-c2ccc(C)cc2)oc1NCc1ccccc1 0.46 nM, Cc1ccccc1Nc1c(-c2ccccn2)nc2ccccn12 0.67 nM, COC(=O)c1cc2ccsc2n1Cc1ccccc1F 0.49 nM, CCOC(=O)c1ccccc1NC(=O)CSc1ncc(C(=O)OCC)c(N)n1 0.55 nM, CSc1nc(Sc2ccccc2Cl)c2ccccc2n1 0.41 nM, Cc1ccc(S(=O)(=O)n2c3ccc(F)cc3c3nc(C)sc32)cc1 0.2 nM, C=CCn1c(SCc2c(C)noc2C)nc2sc(C)c(C)c2c1=O 0.57 nM, C=CCn1c(SCC(N)=O)nc(C)cc1=O 0.82 nM, CC(=O)Nc1ccc(C2=NN(c3ccccc3)C(c3cccs3)C2)cc1 (stereo not drawn) 0.32 nM, CCCCCn1c(CN2CCN(c3cc(Cl)ccc3C)CC2)nc2c1c(=O)[nH]c(=O)n2C 1.94 nM, Brc1ccc(Cn2c(-c3cncs3)nc3ccccc32)cc1 0.43 nM, CCn1c2ccccc2c2cc(/C=N/n3c(C)nnc3C)ccc21 0.04 nM, Cc1ccccc1OCc1nc2ccccc2c(=O)n1/N=C/c1ccco1 0.61 nM, CN(c1ccccc1)C1CCCCC1NS(=O)(=O)c1ccc(Cl)cc1 (stereo not drawn) 0.38 nM, N#CCSc1nc2c(c(C3CC=CCC3)c1C#N)CCC2 (stereo not drawn) 0.5 nM, CN(CC(=O)Nc1ccccc1-c1ccccc1)Cc1ccccc1Cl 0.6 nM, CSc1ccccc1NC(=O)COc1ccc(Cl)cc1C 0.35 nM, C(=N\N1CCN(C2c3ccccc3-c3ccccc32)CC1)/c1cccnc1 0.43 nM, COC(=O)c1c(NC(NC(=O)C(C)C)C(Cl)(Cl)Cl)sc2c1CCCC2 (stereo not drawn) 0.51 nM, O=C(O)CSc1cc(-c2ccccc2)nc2ccccc12 1.19 nM, N/C(CSc1nc(-c2ccccc2)c(-c2ccccc2)o1)=N\O 0.37 nM, C=CCC(=O)OCCCCCCOc1ccc(C(=O)O)cc1 0.73 nM, CC(C)Oc1ccc(/C=C(/NC(=O)c2ccccc2)C(=O)NCCC(=O)O)cc1 0.98 nM, Cc1ccc(C(=O)OCC(=O)Nc2ccccc2Sc2ccccc2)cc1C 0.26 nM, CN(/N=C/C=C/c1ccccc1)C1=NS(=O)(=O)c2ccccc21 0.14 nM, CCC(C)(C)n1nnnc1C(c1ccncc1)N1CCC(Cc2ccccc2)CC1 (stereo not drawn) 1.27 nM, CC1=CC(C)(C)N(S(=O)(=O)c2ccc(C)cc2)c2cc(C)ccc21 0.39 nM, CC1(c2cc([N+](=O)[O-])cc([N+](=O)[O-])c2)CC(C)(C)N(C(=O)c2ccccc2)c2ccccc21 (stereo not drawn) 0.35 nM, CCOP(=O)(OCC)c1nc(-c2ccccc2)oc1NCc1ccccc1 0.36 nM, O=C(O)c1cccc(NN=C2c3ccccc3-c3ccccc32)c1 0.74 nM, O=c1c2oc3ccccc3c2[nH]c(=S)n1-c1ccccc1 1.48 nM, CN=C1CC(SC)=C1c1ccc(C)cc1 2.68 nM, Cc1cc(O)c(C=O)c2c1C(=O)Oc1c(C)c(O)c3c(c1O2)C(O)OC3=O (stereo not drawn) 0.42 nM, O=C(NNc1ccc([N+](=O)[O-])cc1[N+](=O)[O-])C1C2CCCCC21 (stereo not drawn) 1.49 nM, CCOC(=O)C1=C(C)N(C)C(C)=C(C(=O)OCC)C1c1ccsc1 0.71 nM, FC(F)(F)c1cccc(-c2cc3ccccc3nc2N2CCCC2)c1 0.54 nM, O=C(Oc1ccc(-c2nccc(-c3ccccn3)n2)cc1)c1cccc(C(F)(F)F)c1 1.38 nM, CCCCOc1cc(C)nc(NCc2ccccc2)n1 0.31 nM, COc1cnc(SCc2c(Cl)cccc2Cl)nc1Cl 0.18 nM, COC(=O)CSc1nc2c(c(C3CC=CCC3)c1C#N)CCC2 (stereo not drawn) 0.61 nM
